Measurements reported in PubChem BioAssay.
Where “and” joins values, the source holds several entries; their conditions need not be identical. Equal values may be shown once. Calls of active or inactive are those of the source. No rule for the calls is given here.

Assays:
[1] = tested on: Botulinum neurotoxin type F light chain protease (Clostridium botulinum); assay: Clostridium botulinum type F light chain protease inhibitors, microsphere substrate cleavage, validation (AID 588459); settings: multiplex microsphere protease substrate cleavage assay, flow cytometry; at 10 µM; active compounds read high
[2] = biological target: Botulinum neurotoxin type A (Clostridium botulinum) (UniProt P0DPI0); assay: BoNT/A light chain protease inhibitors, biochemical, multiplex microsphere flow cytometry, validation set (AID 588460); settings: at 10 µM, active compounds read high
[3] = biological target: Lethal factor (Bacillus anthracis) (UniProt P15917); assay: Bacillus anthracis lethal factor inhibition, microsphere flow cytometry protease assay, validation at 10 µM (AID 588461); settings: multiplex microsphere protease cleavage assay, active compounds read high

Measured: inhibition

C=CC1=C(C(=O)O)N2C(=O)C(NC(=O)Cc3ccccc3)C2SC1 (stereo unspecified)
inactive: [1] 2.1% | [2] 0.1% | [3] -3.4%

CCCCNC(=O)NS(=O)(=O)c1ccc(C)cc1
inactive: [1] 1.1% | [2] 1.1% | [3] 1%

COc1cc2nc(N3CCN(C(=O)C4CCCO4)CC3)nc(N)c2cc1OC (stereo unspecified)
inactive: [1] 3.3% and 1.5% | [2] 0% | [3] -5.7% and -7.8%

COC1CCN(C(=O)c2ccc(OC3CCN(Cc4ccccn4)CC3)cc2)CC1
inactive: [1] 2.5% | [2] 2.3% | [3] 0.5%

CCCCC[C@H](O)/C=C/C1=C(CCCCCCC(=O)O)C(=O)CC1
inactive: [1] -0.6% | [2] -0.5% | [3] 2.4%

Cc1nc(N)sc1C(=O)N/N=C/c1ccco1
inactive: [1] -4.3% | [2] 0.1% | [3] 0.8%

S=C(c1ccc2c(c1)OCO2)N1CCCCC1
inactive: [1] 1.1% | [2] -1.6% | [3] -0.2%

CCc1cc2c(=O)c(-c3nc(C)cs3)c(CCCC(=O)O)oc2cc1O
inactive: [1] 1.9% | [2] -1.9% | [3] -3.9%

Cn1c(Oc2ccc3c(c2)OCO3)nc2c1c(=O)n(Cc1ccccc1)c(=O)n2C
inactive: [1] 1.4% | [2] -0.3% | [3] -0.5%

CC(C)Oc1ccc2c(=O)c(-c3ccccc3)coc2c1
inactive: [1] 4.4% | [2] 1.4% | [3] 6.8%

CC12CN3CC(C)(CN(C1)C3c1ccc(Br)cc1O)C2 (stereo unspecified)
inactive: [1] -1.8% | [2] -1.2% | [3] -7.5%

COc1cc(C2C(C(=O)c3ccc(C)o3)=C(O)C(=O)N2Cc2cccnc2)ccc1O (stereo unspecified)
inactive: [1] 1.8% | [2] -0.4% | [3] -0.1%

COc1cc(NC(=S)NC(=O)c2cccs2)ccc1NC(=O)C(C)C
inactive: [1] -2.2% | [2] 0.1% | [3] -4%

CN(C)CCC(c1ccc(Br)cc1)c1ccccn1 (stereo unspecified)
inactive: [1] 1.3% | [2] -0.7% | [3] -8.1%

OCC(O)CN1CCN(c2ccccc2)CC1 (stereo unspecified)
inactive: [1] 1.1% | [2] 0.8% | [3] -2.7%

O=c1c(C(c2ccccc2)c2c(O)sc3ccccc3c2=O)c(O)sc2ccccc12
inactive: [1] -0.8% | [2] 1.7% | [3] 2.4%

COc1cc(OC)cc(C(=O)N[C@@H](CCSC)c2nc3ccccc3[nH]2)c1
inactive: [1] 0.7% | [2] 0.8% | [3] -0.7%

COc1cc2c(cc1O)CCN(C(=O)c1ccco1)C2C (stereo unspecified)
inactive: [1] 4.3% | [2] 1% | [3] 2.3%

CCOC(=O)N1c2ccccc2C=CC1OCC (stereo unspecified)
inactive: [1] -1.1% | [2] -0.5% | [3] 3.6%

COC(=O)C1=C(C)N(C)C(=S)NC1c1ccc(Cl)cc1 (stereo unspecified)
inactive: [1] -0.7% | [2] -0.5% | [3] -4%

COc1cc(C(=O)NCCCCCC(=O)O)cc(OC)c1OC
inactive: [1] 1.3% | [2] -0.4% | [3] -13.3%

CCOC(=O)C1=C[C@]2(CC)CCCN3CCc4c(n1c1ccccc41)[C@@H]32
inactive: [1] 1.3% | [2] -0.9% | [3] -7.9%

COc1cc(OC)c(-c2nc3cnccc3n2C)cc1OC
inactive: [1] -2.3% | [2] -1.9% | [3] -1.6%

O=C(CCCN1CCC(O)(c2ccc(Cl)cc2)CC1)c1ccc(F)cc1
inactive: [1] -3.5% | [2] 1.1% | [3] 3.7%

O=C1OC(Nc2ccc3c(c2)OCO3)c2ccccc21 (stereo unspecified)
inactive: [1] 0.9% | [2] -1.8% | [3] -5.7%

COc1cc2c(cc1OC)C(c1cc3ccccc3oc1=O)=NC(C)(C)C2
inactive: [1] 0.9% | [2] 0% | [3] 0%

Cc1ccc2c(CC(=O)O)coc2c1
inactive: [1] -2.9% | [2] -1.3% | [3] -1.1%

Nc1cccc2nc3ccccc3cc12
inactive: [1] 4% | [2] 2.3% | [3] 1.2%

O=C(c1cccc2ccccc12)C1CCCN(C(=O)CCN2CCCO2)C1 (stereo unspecified)
inactive: [1] 1.2% | [2] 1.1% | [3] 2.5%

COc1ccc2[nH]c(C)c(CN3CCC(C)CC3)c(=O)c2c1
inactive: [1] -0.8% | [2] 0.1% | [3] -5.9%

CC(C)N(Cc1nccn1C)C(=O)CC1C(=O)NCCN1Cc1ccccc1C(F)(F)F (stereo unspecified)
inactive: [1] -1.2% | [2] -0.8% | [3] 0.4%

OC(C#CCN1CCCC1)(c1ccccc1)c1cccnc1 (stereo unspecified)
inactive: [1] -1% | [2] -1% | [3] -1.1%

CCn1c(C)cc2c(c1=O)C(c1ccccc1)C(C(=O)OC)=C(N)O2 (stereo unspecified)
inactive: [1] 0.3% | [2] -0.9% | [3] -3.3%

CCOc1ccc(NC2OC(C)C(O)C(O)C2O)c([N+](=O)[O-])c1 (stereo unspecified)
inactive: [1] 3.1% | [2] -0.7% | [3] 11.5%

c1ccc2[nH]c(-c3cscn3)nc2c1
inactive: [1] 1.2% | [2] 0.1% | [3] -4%

C[C@]12CC[C@@H]3c4ccc(O)cc4C(=O)C[C@H]3[C@@H]1CC[C@@H]2O
inactive: [1] 1.2% | [2] -1.3% | [3] -6.8%

O=C(CS(=O)(=O)Cc1ccccc1)NCc1ccc2c(c1)OCO2
inactive: [1] 1.6% | [2] 0.1% | [3] -6.5%

COc1ccc(S(=O)(=O)NCc2ccco2)c2ccccc12
inactive: [1] 4.7% | [2] 0.4% | [3] 1%

Nc1ccn([C@@H]2O[C@H](CO)[C@@H](O)[C@@H]2O)c(=O)n1
inactive: [1] -1.4% | [2] -0.7% | [3] -1.8%

CC(C)OC(=O)c1ccc(NC(=O)c2cncc(Br)c2)cc1
inactive: [1] -2.9% | [2] -0.1% | [3] 7.4%

CC[N+](C)(CC)CCOC(=O)C(O)(c1ccccc1)C1CCCCC1 (stereo unspecified)
inactive: [1] 4.8% | [2] 1.4% | [3] -1.1%

COc1ccc2[nH]c3c(=O)n(/N=C/[C@H]4C(C)C=C(C)CC4C)c(=O)[nH]c3c2c1 (stereo partly specified)
inactive: [1] -1.7% | [2] -0.6% | [3] 7.1%

COc1ccc(CNCCC(c2ccc(F)cc2)c2ccc(OC(C)C)cc2)cc1OC (stereo unspecified)
inactive: [1] -0.6% | [2] -2% | [3] 8.2%

Cc1ccccc1C(OCCN(C)C)c1ccccc1 (stereo unspecified)
inactive: [1] 1.2% | [2] 0.7% | [3] 2.5%

Cc1coc2c1c(C)cc1oc(=O)c(Cc3ccccc3)c(C)c12
inactive: [1] 1.9% | [2] -0.5% | [3] -4.3%

CCOC(=O)n1c(=O)oc2ccccc21
inactive: [1] 0.5% | [2] 0.5% | [3] -4%

COc1ccc(NC(=O)C2C(=O)N(CCO)C3(C)CC2c2ccccc2O3)cc1 (stereo unspecified)
inactive: [1] 0.1% | [2] 1.3% | [3] -1.3%
